Counter-ions that a name gives are not always drawn.
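Note: breast cancer cell viability read out with the CCK-8 kit after co-treatment of each compound with the ferroptosis inducer RSL3.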

The subject of this assay is HCC1937. As to the kind of experiment: relative cell viability, compound + RSL3, vs DMSO (fraction of DMSO control); higher = less growth inhibition. Conditions: 72 h.
`COc1ccc(C2(CNC(=O)c3ccc(NC(=O)c4ccco4)cc3)CCOCC2)cc1` + COC(=O)c1ccc([C@H]2c3[nH]c4ccccc4c3C[C@H](C(=O)OC)N2C(=O)CCl)cc1 [RSL3]: the relative cell viability worked out at 0.441.

Turning to `O=C(c1ccc(-c2nc3ccc(F)cc3o2)cc1)N1CCN(C(=O)C2(O)CC2)CC1` + COC(=O)c1ccc([C@H]2c3[nH]c4ccccc4c3C[C@H](C(=O)OC)N2C(=O)CCl)cc1 [RSL3], the relative cell viability was found to be 0.398.

`O=C(O)CC[C@H](O)C(=O)O` [L-2-Hydroxyglutaric acid disodium] + COC(=O)c1ccc([C@H]2c3[nH]c4ccccc4c3C[C@H](C(=O)OC)N2C(=O)CCl)cc1 [RSL3]: the relative cell viability was determined as 0.554.

As for `C/C=C(\CC[C@@H](C)[C@H]1CC[C@H]2[C@@H]3CC=C4C[C@@H](O)CC[C@]4(C)[C@H]3CC[C@]12C)C(C)C` [Fucosterol] + COC(=O)c1ccc([C@H]2c3[nH]c4ccccc4c3C[C@H](C(=O)OC)N2C(=O)CCl)cc1 [RSL3], the relative cell viability stood at 0.476.

In the case of `C[C@H](CCC(=O)O)[C@H]1CC[C@H]2[C@@H]3CC[C@@H]4C[C@H](O)CC[C@]4(C)[C@H]3CC[C@]12C` [Lithocholic acid] + COC(=O)c1ccc([C@H]2c3[nH]c4ccccc4c3C[C@H](C(=O)OC)N2C(=O)CCl)cc1 [RSL3], the relative cell viability was 0.844.

Regarding `COC(=O)/C=C/c1cccc(N(Cc2ccc(-c3ccc(N(C)C)cc3)cc2)C(=O)C2CCCCC2)c1` [Fexaramine] + COC(=O)c1ccc([C@H]2c3[nH]c4ccccc4c3C[C@H](C(=O)OC)N2C(=O)CCl)cc1 [RSL3], the relative cell viability amounted to 0.316.

With `O=C(CN1CCN(C(=O)c2ccco2)CC1)Nc1cc(C(F)(F)F)ccc1Cl` + COC(=O)c1ccc([C@H]2c3[nH]c4ccccc4c3C[C@H](C(=O)OC)N2C(=O)CCl)cc1 [RSL3], the relative cell viability came to 0.268.

Regarding `COc1ccc2[nH]cc(CCNC(C)=O)c2c1` [Melatonine] + COC(=O)c1ccc([C@H]2c3[nH]c4ccccc4c3C[C@H](C(=O)OC)N2C(=O)CCl)cc1 [RSL3], the relative cell viability was 0.613.

On to `COP(=O)(OC)OC(c1ccc(Cl)cc1)P(=O)(OC)OC` (centres undefined) [Mifobate] + COC(=O)c1ccc([C@H]2c3[nH]c4ccccc4c3C[C@H](C(=O)OC)N2C(=O)CCl)cc1 [RSL3], for which the relative cell viability is 0.632.

On to `COc1c(/C=C/C(=O)c2ccc(O)cc2)ccc(O)c1CC=C(C)C` + COC(=O)c1ccc([C@H]2c3[nH]c4ccccc4c3C[C@H](C(=O)OC)N2C(=O)CCl)cc1 [RSL3], for which the relative cell viability worked out at 0.579.

For `CSc1ccc(C(=O)/C=C/c2cc(C)c(OC(C)(C)C(=O)O)c(C)c2)cc1` [Elafibranor] + COC(=O)c1ccc([C@H]2c3[nH]c4ccccc4c3C[C@H](C(=O)OC)N2C(=O)CCl)cc1 [RSL3], the relative cell viability was 0.83.

Take `O=c1c(O[C@@H]2O[C@H](CO)[C@@H](O)[C@H](O)[C@H]2O)c(-c2ccc(O)cc2)oc2cc(O)cc(O)c12` [Astragalin] + COC(=O)c1ccc([C@H]2c3[nH]c4ccccc4c3C[C@H](C(=O)OC)N2C(=O)CCl)cc1 [RSL3]: the relative cell viability was 0.586.

As for `COC(=O)CN(c1ccc(CN(c2ccc(OCc3ccc(C)cc3)c(C(=O)OC)c2)S(=O)(=O)Cc2ccccc2)cc1)S(C)(=O)=O` + COC(=O)c1ccc([C@H]2c3[nH]c4ccccc4c3C[C@H](C(=O)OC)N2C(=O)CCl)cc1 [RSL3], the relative cell viability came to 0.538.

As to `C[N+](C)(C)CC(O)CC(=O)[O-]` (stereo not drawn) [L(-)-Carnitine] + COC(=O)c1ccc([C@H]2c3[nH]c4ccccc4c3C[C@H](C(=O)OC)N2C(=O)CCl)cc1 [RSL3], the relative cell viability worked out at 0.621.

Regarding `CC1=C(/C=C/C(C)=C/C=C/C(C)=C/C=C/C=C(C)/C=C/C=C(C)/C=C/C2=C(C)C(=O)[C@@H](O)CC2(C)C)C(C)(C)C[C@H](O)C1=O` [Astaxanthin] + COC(=O)c1ccc([C@H]2c3[nH]c4ccccc4c3C[C@H](C(=O)OC)N2C(=O)CCl)cc1 [RSL3], the relative cell viability worked out at 0.562.

Turning to `O=C(O)/C=C/c1ccc(O)c(O)c1` [Caffeic Acid] + COC(=O)c1ccc([C@H]2c3[nH]c4ccccc4c3C[C@H](C(=O)OC)N2C(=O)CCl)cc1 [RSL3], the relative cell viability was 0.623.

As to `O=C(O)c1cc2c(Cl)c(N3CCN(S(=O)(=O)c4c(Cl)cccc4Cl)CC3)ccc2o1` [Vonafexor] + COC(=O)c1ccc([C@H]2c3[nH]c4ccccc4c3C[C@H](C(=O)OC)N2C(=O)CCl)cc1 [RSL3], the relative cell viability turned out to be 0.514.

Turning to `CC(C)[C@H]1CC[C@H](C(=O)N[C@H](Cc2ccccc2)C(=O)O)CC1` [Nateglinide] + COC(=O)c1ccc([C@H]2c3[nH]c4ccccc4c3C[C@H](C(=O)OC)N2C(=O)CCl)cc1 [RSL3], the relative cell viability worked out at 0.594.

For the compound `CC(=O)N1CCN(c2ccc(OCC3COC(Cn4ccnc4)(c4ccc(Cl)cc4Cl)O3)cc2)CC1` (centres undefined) [Ketoconazole] + COC(=O)c1ccc([C@H]2c3[nH]c4ccccc4c3C[C@H](C(=O)OC)N2C(=O)CCl)cc1 [RSL3], the relative cell viability worked out at 0.63.

Consider `CCCCCCCCCCCC1=C(O)C(=O)C=C(O)C1=O` [Embelin] + COC(=O)c1ccc([C@H]2c3[nH]c4ccccc4c3C[C@H](C(=O)OC)N2C(=O)CCl)cc1 [RSL3], for which the relative cell viability was 0.458.

In the case of `Cc1c(C(=O)NN2CCOCC2)nn(-c2ccc(Cl)cc2Cl)c1-c1ccc(I)cc1` + COC(=O)c1ccc([C@H]2c3[nH]c4ccccc4c3C[C@H](C(=O)OC)N2C(=O)CCl)cc1 [RSL3], the relative cell viability worked out at 0.0566.

For `O=c1ccc2cc(O)c(O)cc2o1` [Esculetin] + COC(=O)c1ccc([C@H]2c3[nH]c4ccccc4c3C[C@H](C(=O)OC)N2C(=O)CCl)cc1 [RSL3], the relative cell viability was found to be 0.301.

As for `CC(=O)O[C@H](CC=C(C)C)C1=CC(=O)c2c(O)ccc(O)c2C1=O` [Acetyl shikonin] + COC(=O)c1ccc([C@H]2c3[nH]c4ccccc4c3C[C@H](C(=O)OC)N2C(=O)CCl)cc1 [RSL3], the relative cell viability was 0.665.

Regarding `CC[C@H](C)C(=O)O[C@H]1C[C@@H](C)C=C2C=C[C@H](C)[C@H](CC[C@@H]3C[C@@H](O)CC(=O)O3)[C@H]21` [Lovastatin] + COC(=O)c1ccc([C@H]2c3[nH]c4ccccc4c3C[C@H](C(=O)OC)N2C(=O)CCl)cc1 [RSL3], the relative cell viability was determined as 0.867.

For `COc1ccc(CN2CCC(c3ccc4nc(C(=O)N5CCN(Cc6ccc(C(F)(F)F)cc6)CC5)[nH]c4c3)CC2)cn1` + COC(=O)c1ccc([C@H]2c3[nH]c4ccccc4c3C[C@H](C(=O)OC)N2C(=O)CCl)cc1 [RSL3], the relative cell viability was 0.351.

For the compound `O=C(OC(C(F)(F)F)C(F)(F)F)N1CCN(Cc2ccc(C(F)(F)F)cc2N2CCCC2)CC1` + COC(=O)c1ccc([C@H]2c3[nH]c4ccccc4c3C[C@H](C(=O)OC)N2C(=O)CCl)cc1 [RSL3], the relative cell viability turned out to be 0.928.

For `CC(C)(Oc1ccc(Cl)cc1)C(=O)O` [Clofibric acid] + COC(=O)c1ccc([C@H]2c3[nH]c4ccccc4c3C[C@H](C(=O)OC)N2C(=O)CCl)cc1 [RSL3], the relative cell viability turned out to be 0.956.

Regarding `CCc1c(-c2ccccc2)c(-c2ccccc2)nn1-c1ccccc1-c1cccc(OCC(=O)O)c1` + COC(=O)c1ccc([C@H]2c3[nH]c4ccccc4c3C[C@H](C(=O)OC)N2C(=O)CCl)cc1 [RSL3], the relative cell viability was determined as 0.503.

Regarding `COc1ccc(C(=O)/C=C/c2ccccc2)cc1` [4'-Methoxychalcone] + COC(=O)c1ccc([C@H]2c3[nH]c4ccccc4c3C[C@H](C(=O)OC)N2C(=O)CCl)cc1 [RSL3], the relative cell viability stood at 0.282.

Regarding `O=S(=O)(c1ccccc1)N(CC(F)(F)F)c1ccc(C(O)(C(F)(F)F)C(F)(F)F)cc1` + COC(=O)c1ccc([C@H]2c3[nH]c4ccccc4c3C[C@H](C(=O)OC)N2C(=O)CCl)cc1 [RSL3], the relative cell viability was determined as 0.36.

On to `CC1(C)CC[C@]2(C(=O)O[C@@H]3O[C@H](CO)[C@@H](O)[C@H](O)[C@H]3O)CC[C@]3(C)C(=CC[C@@H]4[C@@]5(C)CC[C@H](O[C@@H]6O[C@H](C(=O)O)[C@@H](O)[C@H](O)[C@H]6O[C@@H]6O[C@H](CO)[C@@H](O)[C@H](O)[C@H]6O)C(C)(C)[C@@H]5CC[C@]43C)[C@@H]2C1` [Ginsenoside Ro] + COC(=O)c1ccc([C@H]2c3[nH]c4ccccc4c3C[C@H](C(=O)OC)N2C(=O)CCl)cc1 [RSL3], for which the relative cell viability worked out at 0.375.

Take `CCCCCCCCCCCCC/C=C/[C@@H](O)[C@@H](N)CO` + COC(=O)c1ccc([C@H]2c3[nH]c4ccccc4c3C[C@H](C(=O)OC)N2C(=O)CCl)cc1 [RSL3]: the relative cell viability was determined as 0.0823.

With `Cc1cnc(C(=O)NCCc2ccc(S(=O)(=O)NC(=O)NC3CCCCC3)cc2)cn1` [Glipizide] + COC(=O)c1ccc([C@H]2c3[nH]c4ccccc4c3C[C@H](C(=O)OC)N2C(=O)CCl)cc1 [RSL3], the relative cell viability was determined as 0.597.

`CC(=O)Nc1nc(C)c(S(=O)(=O)Nc2ccc(C(O)(C(F)(F)F)C(F)(F)F)cc2)s1` + COC(=O)c1ccc([C@H]2c3[nH]c4ccccc4c3C[C@H](C(=O)OC)N2C(=O)CCl)cc1 [RSL3]: the relative cell viability amounted to 0.484.

Regarding `O=c1oc2ccccc2cc1O` [3-Hydroxycoumarin] + COC(=O)c1ccc([C@H]2c3[nH]c4ccccc4c3C[C@H](C(=O)OC)N2C(=O)CCl)cc1 [RSL3], the relative cell viability was determined as 0.587.

On to `CCN(CC)C(=O)N1CCN(C)CC1` [Diethylcarbamazine citrate] + COC(=O)c1ccc([C@H]2c3[nH]c4ccccc4c3C[C@H](C(=O)OC)N2C(=O)CCl)cc1 [RSL3], for which the relative cell viability was 0.61.

Regarding `CC1(C)C[C@H]2C3=CC[C@@H]4[C@@]5(C)CC[C@H](O)[C@@](C)(CO)[C@@H]5CC[C@@]4(C)[C@]3(C)C[C@H](O)[C@@]2(CO)[C@@H](O)[C@@H]1O` [Gymnemagenin] + COC(=O)c1ccc([C@H]2c3[nH]c4ccccc4c3C[C@H](C(=O)OC)N2C(=O)CCl)cc1 [RSL3], the relative cell viability came out at 0.571.

Regarding `CCC(=O)O[C@]1(C(=O)CCl)[C@@H](C)C[C@H]2[C@@H]3C[C@H](F)C4=CC(=O)C=C[C@]4(C)[C@@]3(F)[C@@H](O)C[C@@]21C` [Halobetasol Propionate] + COC(=O)c1ccc([C@H]2c3[nH]c4ccccc4c3C[C@H](C(=O)OC)N2C(=O)CCl)cc1 [RSL3], the relative cell viability was 0.393.

Turning to `CCCC[S+]([O-])c1sc2nc(-c3cccs3)cc(-c3ccccc3)c2c1N` (centres undefined) + COC(=O)c1ccc([C@H]2c3[nH]c4ccccc4c3C[C@H](C(=O)OC)N2C(=O)CCl)cc1 [RSL3], the relative cell viability came to 0.748.

The record behind these values is the supplement of paper PMC9492666.
